HIF-2a block – blocks HIF-2a reporter activity | 786-0 RCC cells HIF-2a reporter, luciferase luminescence, overnight | inhibition, % at 18.8 µM | 360,000 compounds, 0.72% hits;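 active = inhibition of the luminescence signal of 40% or more relative to plate controls, in a single-dose primary screen at 18.75 µM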
CF NFkB block – inhibitors of cystic fibrosis induced NF-kB; inhibition, % at 5 µM; KKLEB NF-kB-GFP reporter, PAF-induced, GFP fluorescence overnight; 360,000 compounds, 0.86% hits; AID 588850;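 active = at least 50% inhibition at 5 µM, scaled per plate between neutral and stimulator controls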;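 also: PAF is a Pseudomonas aeruginosa culture filtrate used as stimulus; plate controls were PAF-stimulated DMSO wells for no effect and unstimulated DMSO wells for full effect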
KKLEB tox – counter-screen for CF NF-kB inhibitors: cytotoxicity; KKLEB CF airway cells viability, ATPlite luminescence, overnight; active compounds read low; cells stimulated with P. aeruginosa culture filtrate; activity change (cytotoxicity), % at 5 µM; 360,000 compounds, 0.36% hits;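 active = corrected activity change at or below -50% at 5 µM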
TRPM1 prom inh – inhibitors of MITF-driven TRPM1 promoter in melanoma cells; 330,000 compounds, 0.83% hits; inhibition, % at 12.5 µM; SK-MEL-5 TRPM1 promoter luciferase, 24 h;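 active = mean inhibition across replicates of 60% or more, whatever share of single replicates reaches that level; inconclusive = some that reach 60%, reason not given; inactive = mean inhibition across replicates below 60%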
Shn3 inh set2 – inhibitors of Schnurri-3 3'UTR reporter in osteoblasts; Clone20 osteoblast Shn3 3'UTR firefly luciferase, 24 h; inhibition, % at 12.5 µM; 360,000 compounds, 0.52% hits;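 active = mean inhibition of at least 75% with every replicate also reaching 75%; inconclusive = mean inhibition at least 75% but some replicate below; inactive = mean inhibition below 75%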;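 also: 0% = median of neutral control wells and 100% = pilot-screen positive control compound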
Peg3 prom inh – inhibitors of Peg3 promoter | 360,000 compounds, 1.7% hits | inhibition, % at 20 µM | HeLa PEG-Prom luciferase reporter, luminescence, overnight;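 active = inhibition of at least 50% at 20 µM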
Numbers without * were called inactive. Compounds with a hit are over-represented: about 2.8% of the library has one in this group of screens.

Results for CCOC(=O)/C=C/C(=O)Nc1cccc([N+](=O)[O-])c1 ?
HIF-2a block: 4; CF NFkB block: 88*; KKLEB tox: -45; TRPM1 prom inh: 13; Shn3 inh set2: inconclusive; Peg3 prom inh: 88*

What do the screens show for `CN(CC(=O)Nc1ccc(F)c(F)c1F)C(=O)c1cc(-c2ccncc2)nc2ccccc12`?
HIF-2a block: 22; CF NFkB block: -2; KKLEB tox: -4; TRPM1 prom inh: 14; Shn3 inh set2: 9; Peg3 prom inh: 7

How did O=C(CCl)N1c2ccccc2Oc2ccc3ccccc3c21 do in these assays?
HIF-2a block: -144; CF NFkB block: 40; KKLEB tox: -6; TRPM1 prom inh: 88*; Shn3 inh set2: 11; Peg3 prom inh: -85

Results for CCc1ccc(C(=O)CN2C(=O)NC3(CCCCCC3)C2=O)cc1 ?
HIF-2a block: -165; CF NFkB block: -5; KKLEB tox: 10; TRPM1 prom inh: -73; Shn3 inh set2: -53; Peg3 prom inh: -183

What do the screens show for `O=S(=O)(c1ccccc1)N(CC1CO1)c1cc(Cl)ccc1Cl` (configuration not stated)?
HIF-2a block: 17; CF NFkB block: 9; KKLEB tox: -1; TRPM1 prom inh: -7; Shn3 inh set2: -16; Peg3 prom inh: 9

How did Cc1cc(OCC(=O)N(Cc2ccco2)c2c(N)n(Cc3ccccc3)c(=O)[nH]c2=O)ccc1Cl do in these assays?
HIF-2a block: 7; CF NFkB block: 21; KKLEB tox: -17; TRPM1 prom inh: 8; Shn3 inh set2: 13; Peg3 prom inh: 15

What do the screens show for `CC(C)(C)C1CCC(CN2C(Nc3ccccc3)=NC[C@@H]2Cc2ccccc2)CC1` (some centres not stated)?
HIF-2a block: 8; CF NFkB block: 10; KKLEB tox: -12; TRPM1 prom inh: 95*; Shn3 inh set2: -13; Peg3 prom inh: 95*

Results for COc1cc(-c2cc(NC=O)c3ncc(-c4ccccc4)n3c2)cc(OC)c1OC ?
HIF-2a block: -66; CF NFkB block: 3; KKLEB tox: -14; Shn3 inh set2: -4; Peg3 prom inh: 51*

What do the screens show for `Cc1ccc(C(=O)NCc2ccccn2)cc1S(=O)(=O)N1CCCCC1`?
HIF-2a block: 15; CF NFkB block: -26; KKLEB tox: -9; TRPM1 prom inh: -3; Shn3 inh set2: 3; Peg3 prom inh: 22

Results for COc1cccc(/C=C2\SC(=S)N(CCCC(=O)N3CCCCC3CCO)C2=O)c1 (configuration not stated) ?
HIF-2a block: 69*; CF NFkB block: 7; KKLEB tox: -4; TRPM1 prom inh: 29; Shn3 inh set2: 12; Peg3 prom inh: 64*

How did COc1cc2ccnc(Cc3cccc(OC)c3OC)c2cc1OC do in these assays?
HIF-2a block: 9; CF NFkB block: 31; KKLEB tox: -8; TRPM1 prom inh: 10; Shn3 inh set2: 86*; Peg3 prom inh: 15

How did O=C(Nc1cccc(C(F)(F)F)c1)c1ccc2nc(-c3ccco3)c(-c3ccco3)nc2c1 do in these assays?
HIF-2a block: 5; CF NFkB block: 1; KKLEB tox: -14; TRPM1 prom inh: -4; Shn3 inh set2: 14; Peg3 prom inh: 50*

Results for COc1ccc(CNCCC(c2ccc(F)cc2)c2ccc(OC)cc2)cc1 (configuration not stated) ?
HIF-2a block: 3; CF NFkB block: 10; KKLEB tox: -7; TRPM1 prom inh: 64*; Shn3 inh set2: 47; Peg3 prom inh: 76*

What do the screens show for `CCOc1ccc(Br)cc1C(=O)Nc1ccc(C(=O)NCC(C)C)cc1`?
HIF-2a block: 9; CF NFkB block: -4; KKLEB tox: -10; TRPM1 prom inh: -4; Shn3 inh set2: 60; Peg3 prom inh: 95*

How did Cc1ccc(NC(=O)c2ccc(N/N=C/c3cccc(O)c3)c([N+](=O)[O-])c2)cc1 do in these assays?
HIF-2a block: -12; CF NFkB block: 20; KKLEB tox: -17; TRPM1 prom inh: 78*; Shn3 inh set2: -1; Peg3 prom inh: 67*

Results for CN(C)CCCN(C(=O)/C=C/c1cccs1)c1nc2c(F)cccc2s1 ?
HIF-2a block: 14; CF NFkB block: 19; KKLEB tox: -11; TRPM1 prom inh: 54; Shn3 inh set2: -18; Peg3 prom inh: 106*

Results for CCc1c(C)nc2cc(-c3ccccc3)[nH]n2c1=O ?
HIF-2a block: -248; CF NFkB block: -6; KKLEB tox: 1; TRPM1 prom inh: -25; Shn3 inh set2: -110; Peg3 prom inh: -270

What do the screens show for `O=[N+]([O-])c1cc(S(=O)(=O)Oc2ccccc2)ccc1Cl`?
HIF-2a block: 88*; CF NFkB block: 88*; KKLEB tox: -72*; TRPM1 prom inh: 87*; Shn3 inh set2: 46; Peg3 prom inh: 107*

What do the screens show for `CN(C)S(=O)(=O)c1cc(C(=O)OCCn2cnc3c2c(=O)n(C)c(=O)n3C)ccc1Cl`?
HIF-2a block: -2; CF NFkB block: -3; KKLEB tox: -7; TRPM1 prom inh: 10; Shn3 inh set2: 11; Peg3 prom inh: -1

What do the screens show for `O=C(Nc1cccc(C(F)(F)F)c1)c1csc(-c2ccncc2)n1`?
HIF-2a block: -36; CF NFkB block: -32; KKLEB tox: 2; TRPM1 prom inh: -12; Shn3 inh set2: 3; Peg3 prom inh: -28

What do the screens show for `COc1cc(NC(=O)NCc2ccco2)ccc1-c1ccc(NC(=O)NCc2ccco2)cc1OC`?
HIF-2a block: 30; CF NFkB block: -4; KKLEB tox: -14; TRPM1 prom inh: inconclusive; Shn3 inh set2: 83*; Peg3 prom inh: 26

What do the screens show for `CCCn1c(NC(=O)c2cccc(S(=O)(=O)N3CCCC3)c2)nc2ccccc21`?
HIF-2a block: 34; CF NFkB block: 74*; KKLEB tox: -13; TRPM1 prom inh: 53; Shn3 inh set2: 71; Peg3 prom inh: 97*

What do the screens show for `Cc1ccccc1-c1cc(C(=O)NCc2cccc(C(F)(F)F)c2)nn1CC1CC(c2cccc([N+](=O)[O-])c2)=NO1` (configuration not stated)?
HIF-2a block: 6; CF NFkB block: 15; KKLEB tox: -12; TRPM1 prom inh: 3; Shn3 inh set2: 16; Peg3 prom inh: -6

Results for COc1ccc(C(=O)CN2CCN(CCN3C(=O)c4cccc5cccc(c45)C3=O)CC2)cc1 ?
HIF-2a block: 13; CF NFkB block: -13; KKLEB tox: -2; TRPM1 prom inh: -8; Shn3 inh set2: 2; Peg3 prom inh: 41

Results for COc1ccccc1/C=N/NC(=O)CSc1cc(C)nc2ccccc12 ?
HIF-2a block: 12; CF NFkB block: 25; KKLEB tox: -26; TRPM1 prom inh: 1; Shn3 inh set2: 9; Peg3 prom inh: 7

How did CCCOc1ccc(-c2nn(-c3ccccc3)cc2/C=C2\SC(N)=NC2=O)cc1 do in these assays?
HIF-2a block: 9; CF NFkB block: 11; KKLEB tox: -3; TRPM1 prom inh: 11; Shn3 inh set2: -5; Peg3 prom inh: 11

What do the screens show for `COc1cc(SC)ccc1C(=O)Nc1ccc2c(c1)CCC2`?
HIF-2a block: -149; CF NFkB block: -2; KKLEB tox: -8; TRPM1 prom inh: -60; Shn3 inh set2: -90; Peg3 prom inh: -243

What do the screens show for `C[C@@H]1CN([C@H](C)CO)C(=O)CCCn2nncc2CO[C@@H]1CN(C)S(=O)(=O)c1ccccc1`?
HIF-2a block: 13; CF NFkB block: -20; KKLEB tox: -1; Shn3 inh set2: 5; Peg3 prom inh: 5

Bioassay records (PubChem BioAssay)
